# An excerpt weighted towards active compounds, which were near 3.7% of everything screened.
# MazF activator: increases E. coli MazEF RNase cleavage of RNA. P0AE70. FAM/BHQ RNA-DNA oligo cleavage fluorescence, 5 h. activation, % at 20 µM. hit rate 0.32% among 350,000; in the data active means activation above about 50%
# Target sequence (P0AE70 whole entry, looked up): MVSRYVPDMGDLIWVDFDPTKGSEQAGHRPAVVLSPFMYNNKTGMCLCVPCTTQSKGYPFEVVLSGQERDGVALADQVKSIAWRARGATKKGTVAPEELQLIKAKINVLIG
# Autofluor counter: counter-screen for toxin protease inhibitors: compound fluorescence; compound autofluorescence counterscreen, microsphere flow cytometry; stronger effect = higher value; fluorescence intensity (test concentration not listed); hit rate 3.1% among 360,000; in the data active means fluorescence intensity above about 16000; inconclusive means no clear call, values can overlap the other calls
# BoNT A protease: BoNT A light chain protease inhibition; multiplex microsphere protease substrate cleavage, flow cytometry; inhibition, % at 10 µM; hit rate 0.17% among 360,000; AID 588499; further: plate controls were buffer without enzyme for full effect and enzyme alone for no effect
# Anthrax LF inh2: anthrax lethal factor protease inhibition. inhibition, % at 10 µM. P15917. multiplex microsphere protease cleavage assay, LF. hit rate 0.12% among 360,000; further: plate controls were buffer without enzyme for full effect and enzyme alone for no effect
# BoNT-F LC inh: BoNT F light chain protease inhibition; Multiplex microsphere protease cleavage assay, flow cytometry; inhibition, % at 10 µM; hit rate 0.22% among 360,000; in the data active means inhibition above about 35%, passing the limit was not always enough; inconclusive means no clear call, values can overlap the other calls; further: plate controls were buffer without enzyme for full effect and enzyme alone for no effect
# An asterisk follows results filed as active; i = inactive; ? = inconclusive; · = no result shown. Unless noted, no stated cut-off is given here; in the data, active means inhibition above about 30%; inconclusive means no clear call, values can overlap the other calls; inactive means below that.
SMILES,MazF activator,Autofluor counter,BoNT A protease,Anthrax LF inh2,BoNT-F LC inh
O=C(CC(Cc1ccccc1)C(=O)O)Nc1ccc(F)cc1 (stereo unspecified),-18,3612,-4,2,?
CC1=C(C(=O)N(C(C)C)C(C)C)CC(CC(=O)NCc2cccs2)C(=O)N1CCCN1CCCC1=O (stereo unspecified),·,4292,0,2,7
O=C(Nc1cc(C(F)(F)F)ccc1N1CCOCC1)c1cncc(Br)c1,3,22690*,-10,-1,-11
COC(=O)c1ccc2c(c1)NC(=O)C(N1CCCC1)S2 (stereo unspecified),-7,19419*,2,3,3
CCCCn1c(-c2ccoc2C)n[nH]c1=S,-2,23012*,-1,-2,-2
Cc1ccc(Nc2nc(Oc3ccc(=O)[nH]n3)nc(N(C)C)n2)cc1,4,4829,0,-5,-13
NC1(CO)COC(c2ccccc2)OC1 (stereo unspecified),7,3494,0,-6,-2
O=C(NC1CCCC1)C1CC(c2ccc(F)cc2)=NO1 (stereo unspecified),-6,23071*,-1,0,-5
CC(C)(C)S(=O)(=O)c1cnc2c(-c3ccc(Cl)cc3)cnn2c1N,-30,5860,0,1,-7
CCOC(=O)c1c(C)c(C(=O)NCc2ccccc2OC)c(C)n1C,-15,22066*,-5,1,-6
COc1ccccc1CNC(=O)c1cccs1,-16,23731*,-2,2,-2
CC(C)N1CCc2c(sc(NC(=S)NC(=O)c3ccccc3)c2C#N)C1,37,2308,32*,-13,-88
COC(=O)CCC(=O)NNC(=O)c1cccc(Cl)c1,0,25239*,-6,-2,-7
COc1ccc(NC(=O)Nc2cccc3c2O[C@H](CN(C)C(=O)NC(C)C)[C@@H](C)CN([C@H](C)CO)C3=O)cc1,1,3076,0,-1,-5
CCC(=O)N1CCCC(C)(C(=O)Nc2nccc3ccccc23)C1 (stereo unspecified),·,3588,0,0,-2
CC(NC(=O)c1cc(-c2cccs2)on1)c1ccccc1 (stereo unspecified),6,16362*,?,-12,-2
Cc1ccc([N+](=O)[O-])cc1-c1[nH]c(-c2ccc(O)c(O)c2)nc1-c1ccccc1,17,16205*,0,-9,-6
COc1nn(CC(=O)N2N=C(C(F)F)CC2(O)C(F)F)cc1[N+](=O)[O-] (stereo unspecified),5,23495*,-3,-3,-4
COc1ccccc1Nc1nc2cc(C)ccc2cc1C#N,5,4162,-1,-7,2
Cc1ccc(NC(=O)CN(C)C(=O)c2cc(-c3cccs3)nn2-c2ccccc2)cc1,-38,9339,-3,-3,-4
CCC/C=C/c1ccc(CN2C(C(C)C)C(=O)N(Cc3cn(CC4CCCCC4)nn3)CCS2(=O)=O)cc1 (stereo unspecified),0,3680,0,-4,0
CSc1ccc(OC2(C)CCN(Cc3ccc(C(C)C)cc3)C2)cc1 (stereo unspecified),·,4119,-1,3,-4
C=CCn1c(N)c(C(=O)NCc2ccco2)sc1=S,9,21000*,-2,-6,-3
Cc1ccc(C(=O)CSc2nnc(-c3cccnc3)n2N)cc1,-1,15409,1,-8,2
O=C1Nc2ccccc2/C1=C/c1cccnc1,9,2160,-1,-3,-7
SMILES,MazF activator,Autofluor counter,BoNT A protease,Anthrax LF inh2,BoNT-F LC inh
C#CC(CC)(CC)NC(=O)/C=C/C(=O)O,3,?,1,32*,?
C=CCn1c(=O)/c(=C\c2ccccn2)s/c1=C(/C#N)C(=O)NCC1CCCO1 (stereo unspecified),264*,4397,-1,-3,-5
COC(=O)[C@H](CCSC)NC(=O)NCCc1ccc(F)cc1,6,23311*,-1,-2,-2
CCOc1ccc(/C(O)=C2/C(=O)C(=O)N(CCOCCO)C2c2ccccn2)cc1 (stereo unspecified),0,22618*,-2,-8,-3
CCOC(=O)CSc1nnc(-c2cc(OC)c(OC)c(OC)c2)o1,-17,4643,-2,-2,-9
CCOC(=O)[C@@H]1CSCCS(=O)(=O)N1,3,3256,0,-4,4
Cc1ccc(OCCNC(=O)C2CC(=O)N(c3ccc(C)cc3)C2)cc1 (stereo unspecified),-2,2721,1,6,-5
CCCOc1ccc(C(=O)N/N=C/c2ccc(-c3ccc(S(=O)(=O)Nc4ncccn4)cc3)o2)cc1,-14,22659*,?,-1,-9
C[C@@H]1CN([C@H](C)CO)C(=O)CCCn2nncc2CO[C@H]1CN(C)S(=O)(=O)c1ccc(Oc2ccccc2)cc1,-6,3823,0,0,0
CCCc1cc(=O)[nH]c(SCC(=O)NCCN2C(=O)CSC2=O)n1,13,8726,2,2,4
COc1ccc(C(NC(=O)C2CCN(Cc3ccc(Oc4ccccc4)cc3)CC2)c2ccccn2)cc1 (stereo unspecified),·,4921,-1,-4,-11
COc1ccc(NC(=O)c2oc3ccccc3c2NC(=O)c2ccc3c(c2)OCO3)cc1,0,22577*,2,-3,-2
C/C(CC(=O)Nc1cccc2c1CCCC2)=N\NC(=O)c1cccc2ccccc12,8,2538,0,-1,-5
COc1cc(C(=O)NC2CCN(Cc3nnnn3Cc3cccs3)CC2)cc(OC)c1OC,-1,22671*,1,-8,1
CCSc1nnc2n1C(C)(C)Cc1ccccc1-2,13,2678,0,0,1
OC(COc1cccc2ccccc12)CN1CCN(c2cccc(Cl)c2)CC1 (stereo unspecified),-6,3593,-1,0,-11
Cc1ccccc1OCCCCn1cnc2ccccc21,-7,10525,-2,-5,-6
Cn1c(=O)oc2cc(S(=O)(=O)N3CCOCC3)ccc21,8,2942,0,-4,0
COc1ccc([C@H]2C[C@@H](n3cc(C4CC4)nn3)[C@H](O)CN2CC2CCCCC2)cc1,2,3877,0,0,1
COCCOC1CCN(C(=O)c2cc(COc3ccc(-n4cncn4)cc3)on2)CC1,10,5450,0,3,-2
c1ccc(Cn2nnc3c(NCCN4CCOCC4)ncnc32)cc1,4,22975*,1,1,1
CC(=O)NC(c1cccc(F)c1)c1nc(-c2cnn(C)c2)cs1 (stereo unspecified),·,2761,0,2,-2
N#Cc1ccc(CSc2nnc(-c3ccccn3)n2-c2ccccc2)cc1,-3,2869,0,-3,-3
COc1cccc(-c2csc(N3CCN(Cc4ccccc4)CC3)n2)c1,2,24520*,-3,-3,-9
O=c1cc(O)c2c(=O)n(C3CCCCC3)c3ccccc3c2o1,5,22987*,0,2,2
O=C(Cc1cccs1)Nc1nc(-c2ccc(F)cc2F)cs1,2,17771*,-6,-1,-9
Cc1ccc(F)cc1C(=O)N1CCCC(c2cc(C(=O)Nc3ccccc3Cl)no2)C1 (stereo unspecified),·,3812,0,-4,0
COc1ccc(-c2cnn3c(N)c(S(=O)(=O)c4ccccc4)cnc23)cc1,-7,20604*,-1,-3,-2

# Screening data: PubChem, several laboratories
